Test results: ChEMBL document CHEMBL4513216, “Probing the Open Global Health Chemical Diversity Library for Multistage-Active Starting Points for Next-Generation Antimalarials” (ACS Infect Dis, 2020)
Screen size: about 68,000 compounds; about 2,700 (4%) showed an effect of 50% or more. The list comes from a sample in which strong results are over-represented; it also holds similar structures and randomly drawn compounds.

The compounds below were run on Plasmodium berghei (assay: Screen against P. berghei liver stage (PbLuc), transformed with Luciferase, at 2uM). Details: tested at 2 uM.
Format: functional, HepG2

Row | SMILES | INHIBITION [%]
1 | CN(Cc1nc2ccccc2s1)C1CCCN(c2cccnn2)C1 (stereo not given) | 29.39
2 | O=C(Nc1cccnc1)[C@@H]1C[C@H]2OCC[C@H]2N(Cc2nccs2)C1 | 1.06
3 | CCc1c(C)nc2ccccc2c1N1CCC(C(=O)NC)CC1 | 5.28
4 | Cc1noc2ncc(C(=O)N3CCCC3c3cnn(C)c3)cc12 (stereo not given) | 26.71
5 | CCN1CC(COC(=O)c2ccc(N(C)C)cc2F)CC1=O (stereo not given) | -3.43
6 | CNc1cc(C2CCCN(C(=O)c3ccc(=O)[nH]n3)C2)ccn1 (stereo not given) | 27.54
7 | CC(C)(C)C(=O)NCCNCc1ccc(Cl)c2cccnc12 | -53.16
8 | CC(C)c1cc(C(=O)NCCCN(C)C)nc(N2CCCC2)n1 | 27.54
9 | Cc1ccccc1N1CCN(c2ccncn2)C(C)C1 (stereo not given) | -90.79
10 | CCN(CC)C(=O)C(c1ccccc1)N1CCn2c(C)nnc2C1 (stereo not given) | 63.95
11 | O=C(Cn1cc(-n2cccc2)cn1)NCC1CCC1 | -28.99
12 | C=C(C)COc1ccccc1CN1CCCC(C(=O)NCCCO)C1 (stereo not given) | -25.95
13 | Cc1nc(CN2C[C@@H](CN3CCOCC3)[C@@H](CO)C2)c2ccccn12 | 25.81
14 | COCCCN1CCC(C(=O)c2cc(F)ccc2F)CC1 | -6.4
15 | COCC1CN(C(=O)Cc2cccs2)Cc2c1cnn2C (stereo not given) | -41.11
16 | CC(C)CN1CCN(C(=O)c2[nH]nnc2Nc2ccccc2F)CC1 | -19.92
17 | Cc1nc(C)c(S(=O)(=O)NC(=O)c2sccc2C)s1 | 24.23
18 | Cc1cn2c(=O)c(-c3ccnc(N(C)C4CCCCC4)n3)cnc2s1 | -35.83
19 | CC(C)C(=O)N(C)Cc1nc(N2CCCC2)ncc1-c1ccncc1 | -6.41
20 | CN1CCO[C@@H]2CN(C(=O)Cc3cccs3)CC[C@@H]2C1 | 52.96
21 | Cn1cc(N2CCC(NC(=O)c3c(F)cccc3Cl)C2=O)cn1 (stereo not given) | 50.98
22 | CC(C)NC(=O)Cn1cc(OCc2ccc(F)cc2)c(=O)cc1CO | 14.65
23 | O=C(c1cnccn1)N1C[C@@H]2CN(Cc3cccnc3)CCO[C@@H]2C1 | 0.54
24 | N#Cc1c(Cl)nsc1NCc1cccnc1OC1CCCC1 | -59.9
25 | CC(C(=O)N1CCC(Nc2cccnn2)CC1)n1cccn1 (stereo not given) | 9.17
26 | O=C(CCN1CCCCO1)NC1CCCN(CC2CCCCC2)C1 (stereo not given) | -0.88
27 | O=C(CC1CNCCO1)N1CCC(c2cc(N3CCCC3)ncn2)CC1 (stereo not given) | 48.93

Row | SMILES | INHIBITION [%]
28 | O=C(c1c[nH]cn1)N1CCCn2c(nnc2Cn2cccc2)C1 | 26.44
29 | CNC(=O)CN1CCCC12CCN(C(=O)c1ccoc1)CC2 | 23.09
30 | CCS(=O)(=O)NCc1nc(C)cc(N2CCCC2)n1 | 53.61
31 | O=C(C1CCCO1)N1CCc2ncnc(NC3CCC3)c2CC1 (stereo not given) | 46.32
32 | CCn1cnnc1C1CCN(C(=O)c2cccc(-n3cccc3)c2)CC1 | -6.48
33 | CC(C)[C@H](Nc1nc(C2CCCC2)nc2c1cnn2C)C(N)=O | 23.16
34 | O=C(NCCc1ccncc1)[C@H]1C[C@@H]2CCN(c3nncs3)C[C@H]2O1 | 62.15
35 | Cc1noc([C@H]2C[C@H]3OCC[C@H]3N(C3CCC3)C2)n1 | 44.94
36 | C[S+]([O-])c1nncn1CC(=O)c1ccc2c(c1)CCC2 (stereo not given) | 61.82
37 | Cc1cnn(CC2CCCCN2C(=O)c2ccc(NC3CC3)nc2)c1 (stereo not given) | 14.53
38 | Cc1ccc(S(=O)(=O)NC(=O)CCOCC(C)C)s1 | -13.12
39 | CN(C)C(C(=O)N1CCC(CCO)CC1)c1ccccc1F (stereo not given) | 57.34
40 | CCC(Nc1cccc(OC)c1)C(=O)NCc1ccc2c(c1)OCO2 (stereo not given) | 11.6
41 | NC(=O)C(CNC(=O)Cc1ccc(F)cc1)Cc1ccc(F)cc1 (stereo not given) | -39.58
42 | COc1ccc(OCCN2CCC(N3CCNC3=O)CC2)cc1 | 81.79
43 | CC(C)NC(=O)N1CCC(c2nnc3n2CCNC3)CC1 | 13.28
44 | COC(=O)N1CCCC(NC(=O)NCc2ccc(C)nc2)C1 (stereo not given) | 22.07
45 | COc1ccc2c3c1CN(C(C)=O)CC3=CC(C)(C)CO2 | 22.01
46 | O=C(C1CCOCC1)N1C[C@@H]2CC[C@H]1CN(Cc1ccncc1)C2 | -21.32
47 | O=C(CC1CCCC1)NCCS(=O)(=O)N1CCN(c2ccccn2)CC1 | -40
48 | COC(=O)c1cccn1C1CCN(C(=O)c2c(C)noc2C)CC1 | 39.92
49 | Cc1csc(C(C)(C)NCCOc2ccc(CC#N)cc2)n1 | 30.06
50 | Cc1nn(C)cc1CCC(=O)N1CCCC(n2cncn2)C1 (stereo not given) | 26.71
51 | CSC1(CNC(=O)c2ccn(-c3ccccc3F)n2)CCOCC1 | -5.41
52 | COc1ccc(OCC(C)NS(C)(=O)=O)cc1 (stereo not given) | 37.05
53 | Cc1cccc(CN2CC[C@@H]3[C@@H]2CCN3C(=O)c2ccno2)n1 | 51.94
54 | CCn1c(CN2CCC(O)(C(=O)OC)CC2)nc2c(F)cccc21 | 54.32

Row | SMILES | INHIBITION [%]
55 | CCC(C)(C)NC(=O)Cn1nnc(CN(C)C(=O)c2ccccc2)n1 | 2.49
56 | Cc1cc2c(cc1C)OC1(C=C2)CCN(CC(=O)N2CCOCC2)CC1 | 54.2
57 | Oc1coc2cc(OC[C@@H]3CCCN4CCCC[C@H]34)ccc12 | -61.71
58 | COCCN(C)C[C@@H]1CN(C(=O)c2cccc(C(F)(F)F)c2)C[C@@H]1CO | -20.58
59 | CCc1nnc(SC2CCCN(c3cnn(C)c3)C2=O)n1C (stereo not given) | 11.87
60 | FC1(F)CCN(Cc2cccnc2)CC12CCN(c1ccccn1)C2 (stereo not given) | 3.35
61 | CCOCCN1CCN(Cc2coc(-c3cccc(F)c3)n2)CC1 | 62.13
62 | CN(Cc1ccc([S+](C)[O-])cc1)c1ccc(Cl)cn1 (stereo not given) | 45.82
63 | C[C@@H](NC(=O)c1cnccn1)c1c(-c2ccc(F)cc2)noc1C(=O)O | 34.79
64 | Cn1nccc1CN1CCOC(c2cccc(Nc3ccccn3)n2)C1 (stereo not given) | -88.78
65 | Cc1oc(C(=O)O)cc1S(=O)(=O)Nc1cccc(-c2nccs2)c1 | 15.39
66 | Fc1cccc(CN2CCOC3(COCCN(CC4CC4)C3)C2)c1 (stereo not given) | 3.11
67 | CCCc1ccc2oc(C(=O)N3CCN(CCOC)CC3)c(C)c2c1 | -28.65
68 | N#Cc1ccccc1N1CCCN(C(=O)CCc2ccco2)CC1 | 75.56
69 | CN1CCC(N(C)C[C@H]2CC[C@@H](Cc3cccc(O)c3)O2)CC1 | -66.38
70 | COc1ncc(-c2ccc(O)cc2)c(OC)n1 | 24.44
71 | Cn1ccnc1CN1CCCC(CCCc2ccccn2)(C(N)=O)C1 (stereo not given) | -11.32
72 | CC(=O)N1CCC2(C1)CN(S(=O)(=O)c1ccccc1)C2 | 56.76
73 | COCCC1CN(Cc2cn(CCC(N)=O)c3ccccc23)CCO1 (stereo not given) | 26.22
74 | CN1CCC(c2nc3ccc(-c4ccccc4)cn3n2)CC1 | 54.56
75 | CCS(=O)(=O)N1CCc2c(nc(C3CCCN3)nc2NC)C1 (stereo not given) | 40.35
76 | COCCCN1CC2(CCC1=O)CCN(Cc1cc(C(C)C)no1)CC2 | 50.86
77 | Cc1ncncc1-c1ccnc(N(C)C)n1 | 22.5
78 | CCOCC(=O)N1C[C@@H](O)[C@H](NC(C)=O)C1 | -24.98
79 | COCCCN1CC2(CCN(C(=O)c3ccc(=O)n(C)c3)CC2)CC1=O | 44.23
80 | Cc1cc(C)c(CNC(=O)c2ccc3c(c2)CCC3)c(=O)[nH]1 | 58.52
81 | CC(=O)N1N=C(c2ccco2)OC1C(=O)NCCc1ccc(O)cc1 (stereo not given) | 20.42

Row | SMILES | INHIBITION [%]
82 | O=C(NCC(F)(F)F)C1CCC(=O)N(C2CCCC2)C1 (stereo not given) | 9.13
83 | CNc1nc(CNC(=O)Nc2cccc(Cl)c2Cl)cs1 | 61.09
84 | CC(C)CC(CCO)CNC(=O)N1CC(C)(C)C1(C)C (stereo not given) | -6.69
85 | Cc1cc(C)cc(C(=O)N2CCCN(CC(N)=O)CC2)c1 | 16.13
86 | COC[C@@]12CCO[C@@H]1CCN(C(=O)Cc1ccc(C)cc1)C2 | 11.37
87 | Cc1nc(S(=O)(=O)N2CCc3[nH]nc(CCC(C)C)c3C2)cn1C | 26.75
88 | CN(Cc1ccccc1)CC1(O)CCCN(CC(C)(C)C)C1=O (stereo not given) | 16.64
89 | Cc1n[nH]c(C2CN(CC(=O)NCc3cccs3)CCO2)n1 (stereo not given) | 34.42
90 | CCCn1nc2c(cc1=O)CN(Cc1nc(C)c(C)o1)CC2 | 44.43
91 | CC(C)c1nnc2n1CCN(C(=O)c1cc3cc(F)ccc3[nH]1)C2 | 31.57
92 | C=Cc1ccc(C(=O)NC2CCCc3nc(N(C)C)ncc32)cc1 (stereo not given) | 34.61
93 | CCOc1ccc(S(=O)(=O)NCCCc2ccc(N(C)C)cc2)cc1F | 51.71
94 | Cc1c(CN2CC[C@@H](N3CCC(O)CC3)[C@H](O)C2)[nH]c2ccc(F)cc12 | 51.43
95 | CN(C)C(=O)c1ccccc1NC(=O)N[C@@H]1c2ccccc2C[C@@H]1O | 42.32
96 | c1cnc(N2CCCC(c3cc4cccnc4[nH]3)C2)nc1 (stereo not given) | 14.47
97 | CC1c2ncc(Cn3cncn3)n2CCN1C(=O)Cc1cccs1 (stereo not given) | 28.77
98 | O=C(N1CCCC1)N1CCCC2(CCN(c3ccsc3)C2=O)C1 (stereo not given) | 45.82
99 | COC(=O)[C@H](CSC)Nc1nc(C2CCCC2)nc2c1cnn2C | 43.28
100 | Cc1ccc(-c2noc(CN3CCc4cncnc4C3)n2)cc1 | -49.27
101 | CCO[C@H]1CO[C@@]2(CCCN(S(=O)(=O)c3ccccc3)C2)C1 | -89.74
102 | CC(NC(=O)c1ccc(Cl)cc1)c1nnc(SCC(=O)O)n1C (stereo not given) | 4.37
103 | CNC(=O)C1CCN(c2ncc3c(n2)CCN3c2ccccc2)C1 (stereo not given) | 51.96
104 | c1ccc2c(c1)nc1n2[C@@H](CNCc2nccs2)COC1 | 24.64
105 | CN(C)C(=O)CN1C[C@H]2CC[C@@H](C1)N(Cc1c(F)cccc1Cl)C2 | 41.05
